Source: PubChem
A selection: hits, their analogues and other compounds. The true share with any hit is near 3.7%.
BoNT-F LC inh: blocks Botulinum neurotoxin F light chain protease; Multiplex microsphere protease cleavage assay, flow cytometry; inhibition, % at 10 µM; 360,000 compounds, 0.22% hits; AID 588497; in the data active = inhibition above about 35%, passing the limit was not always enough; inconclusive = no clear call, values can overlap the other calls; note: plate controls were buffer without enzyme for full effect and enzyme alone for no effect
MazEF act: activators of E. coli MazEF toxin-antitoxin RNase | P0AE70 | FAM/BHQ RNA-DNA oligo cleavage fluorescence, 5 h | activation, % at 20 µM | 350,000 compounds, 0.32% hits | AID 504720; in the data active = activation above about 50%
Target sequence (P0AE70 whole entry, looked up): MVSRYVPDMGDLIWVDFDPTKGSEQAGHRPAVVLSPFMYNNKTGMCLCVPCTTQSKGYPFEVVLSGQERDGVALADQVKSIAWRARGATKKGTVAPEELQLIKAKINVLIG
Autofluor counter: compound fluorescence in toxin protease inhibitor counterscreen; compound autofluorescence counterscreen, microsphere flow cytometry; hits give high values; AID 624483; fluorescence intensity (concentration not given with the values); 360,000 compounds, 3.1% hits; in the data active = fluorescence intensity above about 16000; inconclusive = no clear call, values can overlap the other calls
BoNT A protease: inhibitors of Botulinum neurotoxin A light chain protease; multiplex microsphere protease substrate cleavage, flow cytometry; 360,000 compounds, 0.17% hits; inhibition, % at 10 µM; note: plate controls were buffer without enzyme for full effect and enzyme alone for no effect
Anthrax LF inh2: blocks Bacillus anthracis lethal factor protease; P15917; multiplex microsphere protease cleavage assay, LF; inhibition, % at 10 µM; 360,000 compounds, 0.12% hits; note: plate controls were buffer without enzyme for full effect and enzyme alone for no effect
Starred values were filed as active, the others as inactive; i = inactive; ? = inconclusive; . = no result shown; ! = not active in a repeat. Cut-off read from the data, not from the text of the source, unless noted: active = inhibition above about 30%; inconclusive = no clear call, values can overlap the other calls; inactive = below that.

SMILES	BoNT-F LC inh	MazEF act	Autofluor counter	BoNT A protease	Anthrax LF inh2
Cc1ccc(-c2noc(C3CCCN(S(=O)(=O)c4ccc5ccccc5c4)C3)n2)o1 (centres undefined)	-12	-6	8524	-1	-6
CC(=O)NCCc1nc2cc(NC(=O)c3ccc(F)cc3)ccc2n1C	4	3	3545	-1	10
CC(=O)c1ccc(OCc2cc(C(=O)NCCn3nc(C)cc3C)no2)cc1	28	-9	?	14	11
COC(=O)[C@]1(Sc2ccc(OC)cc2)CC(=O)N[C@@H]1c1ccccc1	5	.	5452	1	-3
O=C1CCC(c2ccccc2)N1C(=O)c1cccnc1 (centres undefined)	1	5	23368*	-1	-2
OCCNc1c2ccccc2nc2c(F)c(F)c(F)c(F)c12	-22	-4	2622	0	-2
O=c1[nH]c(O)c(C=NC2CCCCC2)c(=O)[nH]1	?	-2	3857	-12	37*
Cc1ccc2c(C)nc(Nc3nc(CSc4nnc(C)s4)cc(=O)[nH]3)nc2c1	-4	96*	11178	0	-7
CCC(=O)Nc1sccc1C(=O)OC	-1	5	22995*	?	-8
CCN(CC)CCN1C(=O)C(=O)/C(=C(/O)c2c(C)[nH]c(C(=O)OC)c2C)C1c1cccc(OC)c1 (centres undefined)	-4	-7	18213*	-4	-4
Cc1ccc(C(=O)N/C(=C\c2ccc([N+](=O)[O-])cc2)C(=O)NCCc2ccccc2)cc1	-6	1	25796*	-5	-3
C[C@]12c3[nH]c4ccc(Cl)cc4c3CCN1C(=O)[C@@H](CC(=O)NCCC1=CCCCC1)C[C@@H]2C(=O)N1CCCCC1	-1	7	3666	0	0
Fc1ccc(CNc2ncnc3c2cnn3-c2ccccc2)cc1	?	22	4065	0	2
O=C(CN1CCSCC1)N/N=C/c1ccccc1F	-2	2	23296*	0	0
O=C(CSCC(=O)Nc1ccccc1)N/N=C/c1c(O)ccc2ccccc12	-2	86*	23512*	5	6
O=C(N=Nc1c(O)[nH]c2ccccc12)Nc1ccccc1	-24	-14	3996	0	-14
C=CCn1c(SCC(N)=O)nnc1-c1ccccc1O	18	-2	3142	1	4
CCCN1CCN(C(=O)c2ccc(S(=O)(=O)N(C)c3ccccc3OC)cc2)CC1	2	10	3700	0	6
C=CCn1c(CCNC(=O)c2ccc(Cl)c(Cl)c2)nnc1SCCOc1ccc(OC)cc1	-3	-2	21454*	?	0
CCCCC(=O)Nc1ccc(C(=O)Nc2nnc(COC)s2)cc1	3	-1	21834*	3	-9
FC(F)(F)c1cc(C(F)(F)F)n2nc(-c3sccc3-n3cccc3)cc2n1	2	0	22337*	0	-4
Cc1cc(N2CCN(C(=O)c3ccco3)CC2)n2nc(-c3cccc(Cl)c3)cc2n1	1	5	16545*	?	1
CCOC(=O)C1CCN(c2nc3ccccc3nc2C(C#N)C(=O)OC(C)COC)CC1 (centres undefined)	-6	-11	4308	11	15
COc1ccc(N(CC(=O)NC2CC3CCC2C3)S(=O)(=O)c2ccccc2)cc1Cl (centres undefined)	2	6	7050	-4	1
COc1cc(C(O)c2nc(-c3cccc(C#N)c3)cs2)ccc1F (centres undefined)	6	.	3768	0	-3
SMILES	BoNT-F LC inh	MazEF act	Autofluor counter	BoNT A protease	Anthrax LF inh2
Cc1ccc(CCNC(=O)C2CC(=O)N(C3CCCCC3)C2)cc1 (centres undefined)	7	7	5417	0	1
CN(c1ccccc1)c1ccc(/C=C/[N+](=O)[O-])cc1	23	11	8391	70*	29
Cc1cc(C(=O)CSc2nnc(-c3ccccc3F)o2)c(C)n1Cc1cccs1	0	-2	20558*	0	-1
CCn1c(SCC(=O)N2CCCC2)nnc1-c1ccc(S(=O)(=O)N2CCCCCC2)cc1	2	12	19519*	?	2
CCN(CC)CC(C)OC(=O)c1cc(OC)c(OC)c(OC)c1 (centres undefined)	4	10	19405*	?	-1
C/C(=N/Nc1cc(-c2ccccc2)nc(-c2ccccc2)n1)c1ccc(O)cc1	1	18	8856	0	-4
CCOC(=O)CN(C(=O)CSc1nnc(CNc2ccc(C)cc2C)o1)c1ccccc1	1	-5	21560*	1	-15
CCCCCCc1nc2nc(Cl)c(Cl)nc2[nH]1	-13	7	3746	0	-8
CCN(CC)CCSc1nc(O)c(-c2ccccc2)c(=O)[nH]1	-3	4	17285*	-2	-2
C=CCC(C(=O)OC)(C(=O)OC)c1ccc([N+](=O)[O-])cn1	-2	0	22956*	?	2
CCN(CC)S(=O)(=O)c1ccc2c(c1)nc(SCC(=O)N(C)C1CCS(=O)(=O)C1)n2CC (centres undefined)	-1	1	6148	1	1
O=C(Nc1cnccn1)Nc1ccccc1F	-10	-1	5381	-3	-1
O=C(NC(=S)Nc1ccccc1N1CCCC1)c1ccc(-c2cccc([N+](=O)[O-])c2)o1	0	9	19601*	?	-12
Cc1ccc(C(=O)C(C)OC(=O)c2ccccc2[N+](=O)[O-])cc1 (centres undefined)	17	-7	2092	1	0
NC(=O)CCCc1nc(-c2ccccc2Cl)no1	2	9	11046	0	-2
Cc1cc(C)n(CCO)c(=O)n1	2	2	20285*	?	1
COc1ccc(CNC2CCCCC2C)c(OC)c1 (centres undefined)	2	0	22181*	3	-1
CCOC(=O)Cn1c(-c2cccnc2Cl)nc2cc(Cl)c(Cl)cc21	-2	3	20399*	?	2
CC1CCCCC1NC(=O)C(C)N1C(=O)c2ccccc2C1=O (centres undefined)	-11	-6	9561	-4	-3
COc1ccc(NC(=O)NCc2ccncc2)c(OC)c1	-5	-4	22838*	?	-3
Cc1cn2c(-c3ccncc3)nnc2s1	-6	-4	2312	0	5
Nc1c(N(CCO)C(=O)C2CCCC2)c(=O)[nH]c(=O)n1Cc1ccccc1	-4	-5	?	0	-4
Cc1ccc(NCCC(=O)c2ccc(Cl)cc2)cc1C	-6	-9	24235*	-1	-1
C/C(=N\NS(=O)(=O)c1ccc([N+](=O)[O-])cc1)c1c[nH]c2ccccc12	-4	52*	6263	-2	-2
CCn1c2ccccc2c2cc(NC(=O)CSc3nnc(-c4ccccc4OC)n3N)ccc21	-9	0	17821*	?	0
SMILES	BoNT-F LC inh	MazEF act	Autofluor counter	BoNT A protease	Anthrax LF inh2
CCCn1c(=S)[nH]c2cc(C(=O)N3CCN(C)CC3)ccc2c1=O	6	-6	3515	0	-5
CCCNC(=O)C1(C)CCCN(C(=O)c2c(C)noc2C)C1 (centres undefined)	-1	.	3880	0	-3
COCCNC(=O)CCCCCn1c(=S)[nH]c2ccccc2c1=O	1	0	22614*	?	2
COc1cccc(NC(=O)CSc2nnc(-c3cc(C)[nH]n3)n2N)c1	8	8	5307	2	1
COc1ccc(CN2CCN(S(=O)(=O)c3ccc(F)cc3)CC2)c(OC)c1OC	4	3	21826*	1	-4
C/C=C/C(=O)OCC(=O)Nc1cc([N+](=O)[O-])ccc1Cl	-2	1	2100	0	-2
